Experimental data: PubChem BioAssay (NCATS)
Unmarked numbers belong to inactive results. Inconclusive results are not listed. Calls of active or inactive are those of the source. Unless noted, calls follow the shape of the dose curve; as a rule, active = well fitted curve in the direction sought with a large enough effect; inconclusive = small, poorly fitted or top-dose-only effect, or another doubt; inactive = no such curve, though single readings can be large; an effect the other way counts as inactive or inconclusive.

Experiments:
[1] = target: Lysosomal acid glucosylceramidase (Homo sapiens) (UniProt P04062); experiment: Glucocerebrosidase-p2 (AID 348; in the data active = potency below about 10 µM; also: potency is read from the fitted curve at half-maximal effect); conditions: purified GBA, blue fluorogenic substrate, 40 min
Procedure, shortened: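 Compounds titrated from 0.6 nM upwards against 0.2 nM enzyme in pH 5.9 citric acid/KH2PO4, taurocholate, tween-20; blue fluorogenic substrate 80 uM, 40 min room temperature, stopped and read Ex 365/Em 440 for AC50.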

[2] = AP1 Signaling Pathway (AID 357; active = well fitted curve in either direction with a large enough effect, not every such curve was filed as active;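 also: ME-180 reporter cells stimulated with EGF at its EC50 level; % is scaled to controls: 0 for no effect and ±100 for the full control effect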); conditions: ME-180 AP-1-bla reporter, EGF-induced, beta-lactamase ratio, 5 h; at 7.69 µM (top of the series) unless noted
Procedure, shortened: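 Beta-lactamase reporter under AP-1 response element, ME-180 background. Stimulus: EC50 EGF. Compound exposure 5 h, 37 °C. Detection: CCF4, 2.5 h RT, 460/530 nm. Values: AC50 from titration.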

[3] = NFAT Signaling Pathway (AID 444; active = well fitted curve in either direction with a large enough effect, not every such curve was filed as active;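 also: carbachol stimulus at about its EC50 of 1 µM final; % is scaled to controls: 0 for no effect and ±100 for the full control effect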); conditions: Jurkat NFAT-bla M1, carbachol, beta-lactamase ratio, 5 h; at 7.69 µM (top of the series) unless noted
Procedure, shortened: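 Jurkat cells carrying an NFAT-driven β-lactamase reporter and co-transfected muscarinic M1 receptor were treated with compound plus carbachol (1 uM final, an EC50 level) for 5 h at 37 °C. CCF4 loading followed for 1 h at RT; 460/530 nm ratio gave %activity.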

[4] = Stat Signaling Pathway (AID 446; active = well fitted curve in either direction with a large enough effect, not every such curve was filed as active;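 also: ME-180 cervical cancer cells given 40 pM IL-6 alongside compound; SIE-controlled beta-lactamase reporter measured as 460/530 nm FRET emission ratio; % is scaled to controls: 0 for no effect and ±100 for the full control effect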); conditions: ME-180 SIE beta-lactamase reporter, IL-6 stimulated, 5 h; at 7.69 µM (top of the series) unless noted
Procedure, shortened: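 Reporter line: ME-180 cervical carcinoma, SIE-beta-lactamase. Treatment: compound with 40 pM IL-6, 5 hrs, 37 C, in low-serum OPTI-MEM with 10 mM HEPES pH 7.3. Detection: 460/530 nm fluorescence.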

[5] = target: Glucocorticoid receptor (Homo sapiens) (UniProt P04150); experiment: GR-GFP Redistribution (AID 450;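 active = compounds whose dose series gives a full or clear partial fitted curve of increased nuclear translocation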; also: potency is read from the fitted curve at half-maximal effect); conditions: U2OS GR-GFP nuclear translocation, laser cytometry, 2 h
[6] = target: Glucocorticoid receptor (Homo sapiens) (UniProt P04150); experiment: GR-EFC Redistribution (AID 451; calls by dose curve; also: potency is read from the fitted curve at half-maximal effect); conditions: CHO-K1 GR-EFC translocation, beta-gal luminescence, 2 h
Procedure, shortened: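 CHO-K1 cells stably expressing nuclear-localized β-gal enzyme acceptor and GR fused C-terminally to the enzyme donor fragment; ligand-driven nuclear translocation restores β-gal by complementation. Compounds titrated up to 46 uM final, 2 h at 37 °C; luminescence read.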

[7] = target: Mitogen-activated protein kinase 10 (Mus musculus) (UniProt Q61831); experiment: JNK3 AlphaScreen Assay (AID 530; active = well fitted curve in either direction with a large enough effect, not every such curve was filed as active;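 also: kinase came from lysate of stimulated human HepG2 cells; signal reports phosphorylation of biotinylated GST-cJun 1-79 at Ser73 with 10 µM ATP; % is scaled to controls: 0 for no effect and ±100 for the full control effect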); conditions: JNK3 lysate, c-Jun phosphorylation; series mostly up to 57.1 µM
Procedure, shortened: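 Inhibitors reduce antibody binding to phosphorylated biotin-cJun, lowering AlphaScreen luminescence. Lysates from HepG2 cells pre-activated by IL-1beta plus TNF-alpha supplied JNK3; compounds were titrated.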

[8] = target: 3',5'-cyclic-AMP phosphodiesterase 4B (Homo sapiens) (UniProt Q07343); experiment: qHTS Assay for Inhibitors of PDE-IV (AID 607; active = well fitted activation curve with a large enough effect in the main read-out, with a control signal flat, not every such curve was filed as active; also: % of control where 0% means no effect); conditions: HEK293 ACTOne CNG channel cells, membrane potential fluorescence; series mostly up to 22.9 µM
Procedure, shortened: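 Cell-based read-out of cAMP via a modified cyclic nucleotide-gated channel and membrane potential dye (535/590 nm) in HEK293 cells expressing PDE4 endogenously. Compounds tested up to 22.9 uM final; 100 uM RO 20-1724 reference.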

[9] = qHTS Assay for Identification of Small Molecule Agonists for Hypoxia Response Element Signaling Pathway (AID 914; active = well fitted activation curve with a large enough effect in the signal ratio, with a control signal flat, not every such curve was filed as active; the % refers to the signal ratio; also: % of control where 0% means no effect); conditions: ME-180 (cervical carcinoma) HRE-bla reporter, beta-lactamase ratio, CoCl2, 17 h; activation: active compounds read high
Procedure, shortened: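 HRE-bla ME-180 cells with beta-lactamase reporter under hypoxia response element, compounds with EC50 CoCl2 for 17 hours at 37 C. CCF4 substrate, 460nm/530nm emission ratio gave %Activity; AC50 from titration series.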

[10] = target: Dual specificity protein kinase CLK4 (Homo sapiens) (UniProt Q9HAZ1); experiment: qHTS Assay for Inhibitors of CDC-like Kinase 4 (Kinase-Glo Assay) (AID 1770); conditions: recombinant Clk4, Kinase-Glo ATP depletion luminescence; series mostly up to 66.7 µM; also: nearly all actives have a fitted effect of over 65% in size; also: potency is read from the fitted curve at half-maximal effect
Procedure, shortened: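 Clk4 25 nM, RS peptide 100 uM, ATP 1 uM, pH 7.5 Tris, 10 mM MgCl2, 2.5 mM DTT; 4.5 h RT; ATP depletion read by Kinase-Glo luminescence.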

[11] = target: Dual specificity protein kinase CLK4 (Homo sapiens) (UniProt Q9HAZ1); experiment: qHTS Assay for Inhibitors of CDC-like Kinase 4 (ADP-Glo Assay) (AID 1771); conditions: recombinant CLK4, ADP-Glo luminescence; series mostly up to 80 µM; also: nearly all actives have a fitted effect of over 70% in size; also: potency is read from the fitted curve at half-maximal effect
Procedure, shortened: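 25 nM Clk4 with 100 uM RS repeat peptide and 1 uM ATP (final) in buffer with 2 mM MgCl2, 0.5 mM EGTA, 2.5 mM DTT, 0.01% Triton X-100; 1 h at room temperature; ADP-Glo luminescence for ADP formed.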

[12] = target: Dual specificity protein kinase CLK4 (Homo sapiens) (UniProt Q9HAZ1); experiment: qHTS Assay for Inhibitors of CDC-like Kinase 4 (ADP-FP Assay) (AID 1795); conditions: Transcreener ADP fluorescence polarization; series mostly up to 50 µM; also: nearly all actives have a fitted effect of over 60% in size; also: potency is read from the fitted curve at half-maximal effect
Procedure, shortened: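 Kinase activity was followed as ADP output, converted from fluorescence polarization with a calibration curve. Reactions ran one hour at low ATP (1 uM) with RS peptide substrate.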

[13] = target: Ubiquitin carboxyl-terminal hydrolase 1 (Homo sapiens) (UniProt O94782); experiment: Inhibitors of USP1/UAF1: Pilot qHTS (AID 504865); conditions: purified USP1/UAF1, Ub-rhodamine cleavage fluorescence; series mostly up to 54.9 µM;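 also: rhodamine fluorescence freed from ubiquitin-rhodamine substrate followed over time; top concentration of the series differs between compounds; % is scaled to controls: 0 for no effect and ±100 for the full control effect; nearly all actives have a fitted effect of over 35% in size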
Procedure, shortened: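 Enzyme-free wells gave the negative control, while test wells held 1nM USP1/UAF1 preincubated with compound for 15 min at room temperature. Ub-Rho at 150nM final started the reaction, and fluorescence at 480/540 nm was recorded kinetically.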

[14] = Primary qHTS for small molecule stabilizers of the endoplasmic reticulum resident proteome: Secreted ER Calcium Modulated Protein (SERCaMP) assay (AID 1508630); conditions: SH-SY5Y GLuc-SERCaMP (Gaussia luciferase released on ER calcium loss) secretion, thapsigargin, luminescence; series mostly up to 38.4 µM; also: % is scaled to controls: 0 for no effect and ±100 for the full control effect
Procedure, shortened: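 GLuc-SERCaMP-expressing SH-SY5Y cells, pretreated 16 h with compound, are challenged with thapsigargin to empty ER calcium stores; after 4 h, coelenterazine is added directly to the medium and luminescence is imaged.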

[15] = target: Cytochrome P450 3A4 (Homo sapiens) (UniProt P08684); experiment: qHTS Assay for Activators of Cytochrome P450 3A4 (AID 885); conditions: recombinant CYP3A4, Luciferin-PPXE luminescence, 60 min; series mostly up to 57.1 µM; also: nearly all actives have a fitted effect of over 65% in size
Procedure, shortened: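 Signal was normalized against complete inhibition by 57 uM ketoconazole. The reaction used 20nM CYP3A4 with 25uM Luciferin-PPXE, 10-min compound preincubation and a 60-min NADPH-supported step at RT.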

[16] = target: Cytochrome P450 1A2 (Homo sapiens) (UniProt P05177); experiment: p450-cyp1a2 (AID 410; calls by dose curve; also: potency is read from the fitted curve at half-maximal effect); conditions: recombinant CYP1A2, luciferin-ME demethylation, luminescence; series mostly up to 57 µM
Procedure, shortened: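 20nM CYP1A2 with 100uM Luciferin-ME (at Km) in 100mM KPO4; compound preincubated 10 min, NADPH regeneration added, 60 min at room temperature. Luciferin quantified by luminescence after detection reagent; normalized to 57 uM furafylline.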

[17] = target: Cytochrome P450 3A4 (Homo sapiens) (UniProt P08684); experiment: qHTS Assay for Inhibitors and Substrates of Cytochrome P450 3A4 (AID 884); conditions: recombinant CYP3A4, Luciferin-PPXE luminescence; series mostly up to 57.1 µM; also: potency is read from the fitted curve at half-maximal effect; nearly all actives have a fitted effect of over 50% in size
Procedure, shortened: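 20 nM human CYP3A4 with 25 uM Luciferin-PPXE (at KM) in 200 mM KPO4, preincubated 10 min with compound; NADPH regeneration started a 60 min RT reaction. Luciferin detected by luminescence, normalized to 57 uM ketoconazole as full inhibition.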

[18] = target: Cytochrome P450 2D6 (Homo sapiens) (UniProt P10635); experiment: qHTS Assay for Inhibitors and Substrates of Cytochrome P450 2D6 (AID 891); conditions: recombinant CYP2D6, luciferin-ME EGE luminescence; series mostly up to 57.1 µM; also: potency is read from the fitted curve at half-maximal effect; nearly all actives have a fitted effect of over 60% in size
Procedure, shortened: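 Human CYP2D6 (5 nM) with 30 uM Luciferin-ME EGE (at Km) in 100 mM KPO4, compound preincubated 10 min, then NADPH regeneration system for 60 min at room temperature. Luciferin read by luminescence; normalized to 1.43 uM quinidine.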

Lysosomal acid glucosylceramidase (Homo sapiens), sequence (P04062 whole entry, looked up): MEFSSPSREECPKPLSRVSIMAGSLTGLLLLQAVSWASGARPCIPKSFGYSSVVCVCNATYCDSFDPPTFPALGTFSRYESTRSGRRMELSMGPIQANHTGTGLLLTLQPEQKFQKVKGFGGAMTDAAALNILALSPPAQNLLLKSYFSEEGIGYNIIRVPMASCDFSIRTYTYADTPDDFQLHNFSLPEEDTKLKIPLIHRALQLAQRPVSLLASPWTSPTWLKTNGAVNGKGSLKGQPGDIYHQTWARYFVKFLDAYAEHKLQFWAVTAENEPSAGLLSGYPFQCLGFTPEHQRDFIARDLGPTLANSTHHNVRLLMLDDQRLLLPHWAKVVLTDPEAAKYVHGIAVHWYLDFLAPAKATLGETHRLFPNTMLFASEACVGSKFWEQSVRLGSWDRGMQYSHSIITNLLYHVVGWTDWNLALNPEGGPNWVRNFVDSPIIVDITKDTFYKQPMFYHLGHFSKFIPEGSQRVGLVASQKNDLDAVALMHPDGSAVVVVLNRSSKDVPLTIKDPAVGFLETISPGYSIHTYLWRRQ
Ubiquitin carboxyl-terminal hydrolase 1 (Homo sapiens), sequence (O94782 whole entry, looked up): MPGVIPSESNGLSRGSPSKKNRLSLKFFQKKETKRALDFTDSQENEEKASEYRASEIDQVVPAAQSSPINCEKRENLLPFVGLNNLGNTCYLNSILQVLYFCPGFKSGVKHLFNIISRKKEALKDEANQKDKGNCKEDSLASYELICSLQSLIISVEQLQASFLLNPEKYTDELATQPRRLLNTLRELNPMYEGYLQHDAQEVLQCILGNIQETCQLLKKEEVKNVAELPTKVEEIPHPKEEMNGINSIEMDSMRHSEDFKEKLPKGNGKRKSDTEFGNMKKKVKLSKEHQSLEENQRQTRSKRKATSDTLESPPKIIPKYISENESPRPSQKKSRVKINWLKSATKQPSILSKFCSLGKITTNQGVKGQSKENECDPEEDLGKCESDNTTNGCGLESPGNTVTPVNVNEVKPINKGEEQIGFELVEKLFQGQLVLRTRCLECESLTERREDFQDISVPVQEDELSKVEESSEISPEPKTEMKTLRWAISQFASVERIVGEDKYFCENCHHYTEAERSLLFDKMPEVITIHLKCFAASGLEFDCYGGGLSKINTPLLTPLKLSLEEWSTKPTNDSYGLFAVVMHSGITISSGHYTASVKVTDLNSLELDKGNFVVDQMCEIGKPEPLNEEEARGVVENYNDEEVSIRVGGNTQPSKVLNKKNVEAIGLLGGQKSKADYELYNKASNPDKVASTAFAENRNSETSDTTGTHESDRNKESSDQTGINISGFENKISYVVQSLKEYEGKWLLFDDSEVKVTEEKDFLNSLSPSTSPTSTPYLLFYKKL
Cytochrome P450 3A4 (Homo sapiens), sequence (P08684 whole entry, looked up): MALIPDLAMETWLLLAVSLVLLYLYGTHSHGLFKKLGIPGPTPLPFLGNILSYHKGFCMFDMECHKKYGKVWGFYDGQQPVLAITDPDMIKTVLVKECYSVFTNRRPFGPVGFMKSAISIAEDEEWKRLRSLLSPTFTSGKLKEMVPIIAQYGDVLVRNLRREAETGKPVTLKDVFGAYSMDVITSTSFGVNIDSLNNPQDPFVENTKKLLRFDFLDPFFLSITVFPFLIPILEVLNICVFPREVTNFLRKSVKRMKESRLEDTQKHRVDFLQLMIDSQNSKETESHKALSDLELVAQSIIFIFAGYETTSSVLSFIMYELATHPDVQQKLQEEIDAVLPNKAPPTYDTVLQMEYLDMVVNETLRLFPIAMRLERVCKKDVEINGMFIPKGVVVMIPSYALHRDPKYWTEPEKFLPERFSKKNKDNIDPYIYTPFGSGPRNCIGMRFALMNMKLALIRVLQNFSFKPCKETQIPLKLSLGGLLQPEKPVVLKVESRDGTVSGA
3',5'-cyclic-AMP phosphodiesterase 4B (Homo sapiens), sequence (Q07343 whole entry, looked up): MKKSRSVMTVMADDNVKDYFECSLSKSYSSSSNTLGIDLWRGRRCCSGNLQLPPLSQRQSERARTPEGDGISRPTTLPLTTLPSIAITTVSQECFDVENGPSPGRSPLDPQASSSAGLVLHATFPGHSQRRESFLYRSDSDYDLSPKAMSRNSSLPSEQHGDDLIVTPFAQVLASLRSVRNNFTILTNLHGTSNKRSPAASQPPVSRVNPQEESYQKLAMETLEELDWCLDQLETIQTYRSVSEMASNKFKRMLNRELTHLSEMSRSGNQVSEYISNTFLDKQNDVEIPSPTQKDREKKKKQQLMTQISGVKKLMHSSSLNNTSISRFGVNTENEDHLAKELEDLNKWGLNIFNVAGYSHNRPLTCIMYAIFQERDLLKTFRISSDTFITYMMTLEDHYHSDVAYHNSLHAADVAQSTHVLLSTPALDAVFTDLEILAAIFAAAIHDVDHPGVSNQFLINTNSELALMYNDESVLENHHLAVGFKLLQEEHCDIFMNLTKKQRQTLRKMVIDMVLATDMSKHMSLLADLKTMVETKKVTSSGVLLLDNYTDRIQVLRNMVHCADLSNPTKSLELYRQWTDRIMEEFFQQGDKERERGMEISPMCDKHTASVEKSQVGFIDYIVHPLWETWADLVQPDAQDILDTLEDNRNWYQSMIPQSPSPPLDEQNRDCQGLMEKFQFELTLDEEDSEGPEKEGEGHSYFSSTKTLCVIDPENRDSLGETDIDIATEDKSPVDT
Glucocorticoid receptor (Homo sapiens), sequence (P04150 whole entry, looked up, the tested form may be a part): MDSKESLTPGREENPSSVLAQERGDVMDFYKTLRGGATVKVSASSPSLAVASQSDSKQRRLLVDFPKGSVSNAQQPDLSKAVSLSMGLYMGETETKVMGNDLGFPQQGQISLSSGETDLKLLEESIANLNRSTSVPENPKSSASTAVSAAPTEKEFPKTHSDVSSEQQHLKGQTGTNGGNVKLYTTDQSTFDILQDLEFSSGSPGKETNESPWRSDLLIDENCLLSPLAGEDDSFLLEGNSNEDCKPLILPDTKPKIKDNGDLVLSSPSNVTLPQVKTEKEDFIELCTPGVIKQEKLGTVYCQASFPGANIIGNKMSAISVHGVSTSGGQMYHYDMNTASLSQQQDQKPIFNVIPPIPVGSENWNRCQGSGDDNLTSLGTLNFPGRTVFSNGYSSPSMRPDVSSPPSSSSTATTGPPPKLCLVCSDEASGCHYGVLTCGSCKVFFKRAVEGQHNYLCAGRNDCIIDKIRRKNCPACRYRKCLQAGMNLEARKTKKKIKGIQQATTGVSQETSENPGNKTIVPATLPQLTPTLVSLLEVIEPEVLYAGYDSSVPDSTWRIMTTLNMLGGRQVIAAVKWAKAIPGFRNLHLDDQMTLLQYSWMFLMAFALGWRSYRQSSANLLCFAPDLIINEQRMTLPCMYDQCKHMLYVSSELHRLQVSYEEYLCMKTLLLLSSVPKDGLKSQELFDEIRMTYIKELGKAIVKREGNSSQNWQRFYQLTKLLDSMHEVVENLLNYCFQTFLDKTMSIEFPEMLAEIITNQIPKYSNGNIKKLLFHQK
Dual specificity protein kinase CLK4 (Homo sapiens), sequence (Q9HAZ1 whole entry, looked up): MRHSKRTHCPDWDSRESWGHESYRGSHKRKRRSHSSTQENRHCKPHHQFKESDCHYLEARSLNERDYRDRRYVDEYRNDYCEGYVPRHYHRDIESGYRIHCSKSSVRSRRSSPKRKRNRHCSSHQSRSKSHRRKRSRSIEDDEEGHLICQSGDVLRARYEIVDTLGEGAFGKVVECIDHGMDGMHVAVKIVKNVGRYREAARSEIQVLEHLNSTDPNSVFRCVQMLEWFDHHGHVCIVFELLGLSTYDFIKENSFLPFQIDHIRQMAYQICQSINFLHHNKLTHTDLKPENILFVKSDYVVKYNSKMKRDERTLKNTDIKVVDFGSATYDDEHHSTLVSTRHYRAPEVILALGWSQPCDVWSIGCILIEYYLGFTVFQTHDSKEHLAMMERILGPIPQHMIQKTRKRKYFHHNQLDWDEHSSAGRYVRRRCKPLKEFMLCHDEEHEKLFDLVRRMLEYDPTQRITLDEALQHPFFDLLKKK
Cytochrome P450 2D6 (Homo sapiens), sequence (P10635 whole entry, looked up): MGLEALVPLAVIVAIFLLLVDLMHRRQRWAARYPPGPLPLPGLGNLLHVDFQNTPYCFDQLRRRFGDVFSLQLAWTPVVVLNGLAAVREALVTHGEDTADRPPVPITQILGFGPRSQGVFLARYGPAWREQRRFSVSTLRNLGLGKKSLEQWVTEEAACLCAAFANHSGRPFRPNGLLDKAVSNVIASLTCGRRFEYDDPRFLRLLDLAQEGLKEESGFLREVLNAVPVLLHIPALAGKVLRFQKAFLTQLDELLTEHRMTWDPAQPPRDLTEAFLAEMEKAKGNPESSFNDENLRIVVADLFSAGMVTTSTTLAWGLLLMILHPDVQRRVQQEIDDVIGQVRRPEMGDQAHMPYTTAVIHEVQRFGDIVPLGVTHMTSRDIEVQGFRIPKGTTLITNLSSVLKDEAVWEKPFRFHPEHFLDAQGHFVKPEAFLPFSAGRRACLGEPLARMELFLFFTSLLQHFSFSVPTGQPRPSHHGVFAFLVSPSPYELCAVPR
Cytochrome P450 1A2 (Homo sapiens), sequence (P05177 whole entry, looked up): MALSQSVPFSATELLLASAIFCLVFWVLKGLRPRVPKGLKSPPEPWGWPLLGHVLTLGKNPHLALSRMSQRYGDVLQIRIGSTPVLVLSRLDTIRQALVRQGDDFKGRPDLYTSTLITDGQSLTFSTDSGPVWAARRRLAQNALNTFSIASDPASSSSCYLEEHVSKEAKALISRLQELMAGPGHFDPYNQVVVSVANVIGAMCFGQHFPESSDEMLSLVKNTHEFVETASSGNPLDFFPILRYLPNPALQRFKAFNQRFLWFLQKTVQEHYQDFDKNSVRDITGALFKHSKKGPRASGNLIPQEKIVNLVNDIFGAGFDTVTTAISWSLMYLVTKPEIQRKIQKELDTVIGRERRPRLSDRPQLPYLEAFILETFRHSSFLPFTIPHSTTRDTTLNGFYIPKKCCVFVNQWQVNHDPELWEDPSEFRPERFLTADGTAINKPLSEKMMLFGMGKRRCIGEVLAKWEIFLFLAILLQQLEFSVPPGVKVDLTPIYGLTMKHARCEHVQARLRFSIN

Row | Compound | Potency [1] [µM] | activity change, negative = inhibition [2] [%] | activity change, negative = inhibition [3] [%] | activity, negative = inhibition [4] [%] | Potency [5] [µM] | Potency [6] [µM] | Potency [7] | Potency [8] | activation [9] [%] | Potency [10] | Potency [11] | Potency [12] | Potency [13] | outcome [14] | Potency [15] | Potency [16] | Potency [17] | Potency [18]
1 | COCCn1c(=O)cnc2cnc(N3CCOCC3)nc21 | > 11.4 | 8.71 | -0.664 | -12.6 | > 9.22 | > 46 | inactive | inactive | -5.07 | inactive | inactive | inactive | inactive | inactive |  |  |  | 
2 | c1ccc(CNc2ncnc3ccc(-c4ccoc4)cc23)cc1 | > 11.4 | -25 | 11.4 | -19.6 | > 46 | > 46 |  | inactive |  | 14.1 µM (active) | 12.6 µM (active) | 12.6 µM (active) | inactive | inactive |  |  |  | 
3 | COc1cccc(Cn2c(=O)c(-c3cccs3)nc3cnc(N4CCOCC4)nc32)c1 | > 11.4 | 21.6 | 5.78 |  | > 9.22 | > 46 |  | inactive |  | inactive | inactive | inactive | inactive | inactive |  |  |  | 
4 | COc1ncc2nc(-c3ccc(Cl)cc3)c(=O)n(C)c2n1 | > 11.4 | -10.2 | 8.73 | 1.71 | > 9.22 | > 46 | inactive | inactive |  | inactive | inactive | inactive | inactive | inactive | inactive |  |  | 
5 | c1cn(-c2ccnc(-c3ccc4c(c3)OCO4)n2)cn1 | > 11.4 |  | 17.8 | 5.91 | > 46 | > 46 | inactive | inactive |  | 2.51 µM (active) | 2.24 µM (active) | 3.98 µM (active) | inactive | inactive | inactive | 0.0251 µM (active) | 0.631 µM (active) | 3.16 µM (active)
6 | FC(F)(F)c1ccccc1-c1nccc(NCCN2CCOCC2)n1 | > 11.4 | 27.9 |  | -13.3 | > 46 | > 46 | inactive | inactive |  | inactive | inactive | inactive | inactive | inactive | inactive |  |  | 
